About 7,900 targets were measured; listed, in parts, are those with a hit and a random draw of the rest. About 0.6% of all pairs of compound and target were hits.
Experiments:
Assay in all cases: log2 fold change, soluble protein after heating vs DMSO (PISA); higher = thermal stabilisation; K562 cells, 10 uM, 30 min; active = over 0.2 and 3.5 SD of the protein, either way, in both replicates (recomputed)
[1] = compound: COC1=CC=C(C=C1)CN2C=CC3=C2C=C(C=C3)C(=O)NO
How it was run: (§1)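 K562 cells at 2×10^6 cells/mL were treated for 30 min with 10 μM compound, and aliquots were heated for 3 min over 48°C-58°C before pooling. Extraction used PBS with 0.5% NP-40 at 4°C, and soluble protein was the supernatant after 21,000xg for 90 min, measured by TMTpro 16plex LC-MS/MS with channel sums equalised. Thermal stability values, relative to control samples and from duplicates, are log2 fold changes.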

filanesib = compound: CON(C)C(=O)N1N=C(c2cc(F)ccc2F)S[C@@]1(CCCN)c1ccccc1 [filanesib]
How it was run: as §1

zotarolimus = compound: CO[C@H]1C[C@@H]2CC[C@@H](C)[C@@](O)(O2)C(=O)C(=O)N2CCCC[C@H]2C(=O)O[C@H]([C@H](C)C[C@@H]2CC[C@H](n3cnnn3)[C@H](OC)C2)CC(=O)[C@H](C)/C=C(\C)[C@@H](O)[C@@H](OC)C(=O)[C@H](C)C[C@H](C)/C=C/C=C/C=C/1C [zotarolimus]
How it was run: as §1

idasanutlin = compound: COc1cc(C(=O)O)ccc1NC(=O)[C@@H]1N[C@@H](CC(C)(C)C)[C@](C#N)(c2ccc(Cl)cc2F)[C@H]1c1cccc(Cl)c1F [idasanutlin]
How it was run: as §1

alisertib = compound: COc1cc(Nc2ncc3c(n2)-c2ccc(Cl)cc2C(c2c(F)cccc2OC)=NC3)ccc1C(=O)O [alisertib]
How it was run: as §1

[2] = compound: COc1cc2nc(-c3cc(F)ccc3O)nc(N[C@@H]3CNC[C@H]3C(C)(C)O)c2cc1OC
How it was run: as §1

gefitinib = compound: COc1cc2ncnc(Nc3ccc(F)c(Cl)c3)c2cc1OCCCN1CCOCC1 [gefitinib]
How it was run: as §1

[3] = compound: COc1cccc2cc(-c3nc([C@H]4CC[C@H](C(=O)O)CC4)n4ncnc(N)c34)[nH]c12
How it was run: as §1

lapatinib = compound: CS(=O)(=O)CCNCc1ccc(-c2ccc3ncnc(Nc4ccc(OCc5cccc(F)c5)c(Cl)c4)c3c2)o1 [lapatinib]
How it was run: as §1

pictilisib = compound: CS(=O)(=O)N1CCN(Cc2cc3nc(-c4cccc5[nH]ncc45)nc(N4CCOCC4)c3s2)CC1 [pictilisib]
How it was run: as §1

Measured: log2 fold change

PSMD5 (UniProt Q16401)
Chain of UniProt Q16401 (Q16401 whole entry, looked up): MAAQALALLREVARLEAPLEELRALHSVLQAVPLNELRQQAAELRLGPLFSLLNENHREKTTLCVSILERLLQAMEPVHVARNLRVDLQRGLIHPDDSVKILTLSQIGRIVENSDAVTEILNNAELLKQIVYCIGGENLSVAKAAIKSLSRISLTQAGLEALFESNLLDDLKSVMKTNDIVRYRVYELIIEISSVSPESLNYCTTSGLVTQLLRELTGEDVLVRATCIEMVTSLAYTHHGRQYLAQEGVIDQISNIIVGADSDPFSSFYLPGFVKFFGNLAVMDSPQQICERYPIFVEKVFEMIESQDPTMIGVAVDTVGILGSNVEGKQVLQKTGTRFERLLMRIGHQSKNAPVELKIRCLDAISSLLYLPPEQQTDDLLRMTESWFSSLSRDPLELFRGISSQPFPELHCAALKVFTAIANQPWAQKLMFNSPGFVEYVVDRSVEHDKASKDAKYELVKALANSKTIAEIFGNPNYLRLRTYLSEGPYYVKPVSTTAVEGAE
inactive: [1] 0.024 | filanesib -0.046 | zotarolimus 0.013 | idasanutlin -0.055 | alisertib -0.055 | [2] -0.017 | gefitinib -0.013 | [3] 0 | lapatinib 0.017 | pictilisib -0.017

PRKAR1B (UniProt P31321)
inactive: [1] 0.1 | filanesib 0.034 | zotarolimus 0.011 | idasanutlin -0.099 | alisertib 0.02 | [2] 0.027 | gefitinib 0.051 | [3] -0.162 | lapatinib 0.004 | pictilisib 0.199

PMPCA (UniProt Q10713)
inactive: [1] -0.041 | filanesib 0.013 | zotarolimus 0.035 | idasanutlin -0.1 | alisertib -0.089 | [2] -0.02 | gefitinib 0.043 | [3] 0.009 | lapatinib -0.023 | pictilisib 0.018

POMP (UniProt Q9Y244)
inactive: [1] 0.175 | filanesib 0.082 | zotarolimus 0.012 | idasanutlin 0.115 | alisertib -0.153 | [2] -0.016 | gefitinib 0.076 | [3] -0.03 | lapatinib -0.022 | pictilisib 0.031

PRPF31 (UniProt Q8WWY3)
Chain of UniProt Q8WWY3 (Q8WWY3 whole entry, looked up): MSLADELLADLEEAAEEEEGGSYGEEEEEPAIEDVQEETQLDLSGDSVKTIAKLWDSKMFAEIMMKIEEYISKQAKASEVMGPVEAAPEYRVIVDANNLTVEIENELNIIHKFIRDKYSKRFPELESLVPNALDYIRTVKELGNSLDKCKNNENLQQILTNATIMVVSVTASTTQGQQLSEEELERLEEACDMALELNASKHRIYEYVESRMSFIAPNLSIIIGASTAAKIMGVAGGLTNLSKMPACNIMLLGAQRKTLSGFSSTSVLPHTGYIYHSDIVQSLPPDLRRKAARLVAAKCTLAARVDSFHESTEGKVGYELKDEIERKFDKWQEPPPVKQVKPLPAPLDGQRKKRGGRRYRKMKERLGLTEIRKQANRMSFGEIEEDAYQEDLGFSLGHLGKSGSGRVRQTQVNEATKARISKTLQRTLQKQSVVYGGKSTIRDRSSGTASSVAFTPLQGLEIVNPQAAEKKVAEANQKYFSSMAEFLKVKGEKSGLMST
inactive: [1] 0.07 | filanesib 0.006 | zotarolimus -0.028 | idasanutlin -0.053 | alisertib 0.081 | [2] -0.393 | gefitinib 0.003 | [3] 0.024 | lapatinib 0.061 | pictilisib 0.139

PMM2 (UniProt O15305)
inactive: [1] -0.054 | filanesib -0.014 | zotarolimus -0.01 | idasanutlin 0.011 | alisertib 0.009 | [2] 0.071 | gefitinib 0.016 | [3] 0.034 | lapatinib -0.088 | pictilisib -0.113

PEF1 (UniProt Q9UBV8)
inactive: [1] -0.009 | filanesib -0.038 | zotarolimus 0.041 | idasanutlin -0.009 | alisertib -0.008 | [2] -0.089 | gefitinib -0.011 | [3] 0.058 | lapatinib 0.032 | pictilisib -0.076

PTRH2 (UniProt Q9Y3E5)
Chain of UniProt Q9Y3E5 (Q9Y3E5 whole entry, looked up): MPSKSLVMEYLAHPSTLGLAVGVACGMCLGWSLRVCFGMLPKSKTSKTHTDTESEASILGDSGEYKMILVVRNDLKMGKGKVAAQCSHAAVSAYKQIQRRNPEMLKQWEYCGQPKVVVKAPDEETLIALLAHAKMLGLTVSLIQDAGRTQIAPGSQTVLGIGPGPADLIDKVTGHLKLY
active: [1] 0.403
inactive: filanesib -0.033 | zotarolimus 0.01 | idasanutlin -0.076 | alisertib -0.009 | [2] 0.07 | gefitinib 0.015 | [3] 0.001 | lapatinib 0.012 | pictilisib -0.005

PKN1 isoform 2 (UniProt Q16512)
inactive: [1] 0.001 | filanesib 0.019 | zotarolimus 0.046 | idasanutlin -0.05 | alisertib -0.021 | [2] -0.217 | gefitinib 0.001 | [3] -0.044 | lapatinib -0.009 | pictilisib -0.007

PLBD2 (UniProt Q8NHP8)
inactive: [1] -0.069 | filanesib -0.015 | zotarolimus -0.029 | idasanutlin -0.012 | alisertib -0.048 | [2] -0.007 | gefitinib 0.018 | [3] 0.041 | lapatinib -0.008 | pictilisib 0.027

PFDN1 (UniProt O60925)
inactive: [1] -0.048 | filanesib -0.007 | zotarolimus 0.091 | idasanutlin -0.024 | alisertib -0.042 | [2] -0.125 | gefitinib -0.002 | [3] 0.026 | lapatinib -0.047 | pictilisib 0.014

PKM (UniProt P14618)
inactive: [1] 0 | filanesib -0.048 | zotarolimus -0.004 | idasanutlin -0.04 | alisertib -0.073 | [2] 0.012 | gefitinib -0.002 | [3] 0.054 | lapatinib -0.033 | pictilisib 0.026

PARL (UniProt Q9H300)
inactive: [1] -0.061 | filanesib -0.091 | zotarolimus -0.034 | idasanutlin -0.068 | alisertib -0.016 | [2] -0.2 | gefitinib 0.038 | [3] 0.08 | lapatinib 0.04 | pictilisib 0.011

PSMC2 (UniProt P35998)
inactive: [1] -0.076 | filanesib 0.049 | zotarolimus -0.03 | idasanutlin 0.033 | alisertib -0.05 | [2] -0.034 | gefitinib -0.051 | [3] -0.05 | lapatinib 0.059 | pictilisib -0.067

PPT2 isoform 3 (UniProt Q9UMR5)
Chain of UniProt Q9UMR5 (Q9UMR5 whole entry, looked up): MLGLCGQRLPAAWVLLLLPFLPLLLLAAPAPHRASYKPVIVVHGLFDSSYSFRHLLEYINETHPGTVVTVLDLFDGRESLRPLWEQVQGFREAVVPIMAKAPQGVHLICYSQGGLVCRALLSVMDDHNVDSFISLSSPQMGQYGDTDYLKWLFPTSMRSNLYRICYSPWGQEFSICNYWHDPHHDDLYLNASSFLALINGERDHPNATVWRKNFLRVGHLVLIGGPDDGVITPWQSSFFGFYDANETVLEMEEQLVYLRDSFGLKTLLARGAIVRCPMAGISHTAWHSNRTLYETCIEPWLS
inactive: [1] 0.052 | filanesib 0.008 | zotarolimus -0.019 | idasanutlin -0.082 | alisertib -0.114 | [2] -0.029 | gefitinib -0.004 | [3] 0.093 | lapatinib 0.035 | pictilisib 0.024

PPM1G (UniProt O15355)
inactive: [1] -0.011 | filanesib 0.014 | zotarolimus 0.028 | idasanutlin 0.066 | alisertib 0.019 | [2] 0.081 | gefitinib 0.044 | [3] -0.089 | lapatinib -0.052 | pictilisib 0.093

PDCD6 (UniProt O75340)
Chain of UniProt O75340 (O75340 whole entry, looked up): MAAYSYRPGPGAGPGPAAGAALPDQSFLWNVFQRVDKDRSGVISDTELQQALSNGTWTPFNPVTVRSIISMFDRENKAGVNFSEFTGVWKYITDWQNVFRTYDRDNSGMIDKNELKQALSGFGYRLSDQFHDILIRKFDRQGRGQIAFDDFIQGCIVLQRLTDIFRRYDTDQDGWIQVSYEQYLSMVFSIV
inactive: [1] -0.06 | filanesib -0.124 | zotarolimus -0.03 | idasanutlin -0.106 | alisertib 0.092 | [2] 0.047 | gefitinib -0.021 | [3] 0.013 | lapatinib -0.035 | pictilisib 0.038

PNPLA8 (UniProt Q9NP80)
inactive: [1] -0.061 | filanesib 0.006 | zotarolimus -0.077 | idasanutlin -0.072 | alisertib -0.053 | [2] -0.125 | gefitinib 0.032 | [3] 0.047 | lapatinib -0.022 | pictilisib 0.118

PRKAB2 (UniProt O43741)
inactive: [1] 0.038 | filanesib -0.167 | zotarolimus 0.109 | idasanutlin 0.14 | alisertib 0.053 | [2] -0.074 | gefitinib 0.004 | [3] 0.057 | lapatinib 0.131 | pictilisib 0.111

PPP4R3B (UniProt Q5MIZ7)
Chain of UniProt Q5MIZ7 (Q5MIZ7 whole entry, looked up): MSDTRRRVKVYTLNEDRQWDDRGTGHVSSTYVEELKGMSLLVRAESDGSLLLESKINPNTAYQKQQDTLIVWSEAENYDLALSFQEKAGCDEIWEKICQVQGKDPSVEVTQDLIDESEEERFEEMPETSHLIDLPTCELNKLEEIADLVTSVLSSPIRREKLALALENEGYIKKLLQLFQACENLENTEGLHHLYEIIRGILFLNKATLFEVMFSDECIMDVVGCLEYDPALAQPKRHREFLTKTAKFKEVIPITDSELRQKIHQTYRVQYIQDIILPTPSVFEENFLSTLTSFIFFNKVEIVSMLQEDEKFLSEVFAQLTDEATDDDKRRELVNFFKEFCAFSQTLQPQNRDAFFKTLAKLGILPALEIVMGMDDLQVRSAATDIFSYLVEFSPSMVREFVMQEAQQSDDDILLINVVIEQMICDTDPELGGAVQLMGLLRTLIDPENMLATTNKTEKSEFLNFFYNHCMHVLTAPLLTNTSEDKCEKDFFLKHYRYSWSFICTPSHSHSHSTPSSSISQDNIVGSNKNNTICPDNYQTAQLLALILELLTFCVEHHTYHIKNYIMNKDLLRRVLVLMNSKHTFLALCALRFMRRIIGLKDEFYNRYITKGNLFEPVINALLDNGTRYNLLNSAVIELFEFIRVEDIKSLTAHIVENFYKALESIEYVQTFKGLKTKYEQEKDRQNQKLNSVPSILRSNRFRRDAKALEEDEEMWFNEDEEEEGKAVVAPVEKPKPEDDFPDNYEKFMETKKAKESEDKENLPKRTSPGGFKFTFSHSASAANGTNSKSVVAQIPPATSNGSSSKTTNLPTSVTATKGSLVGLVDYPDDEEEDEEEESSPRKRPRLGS
inactive: [1] -0.01 | filanesib -0.004 | zotarolimus 0.014 | idasanutlin -0.039 | alisertib 0.048 | [2] 0 | gefitinib -0.034 | [3] -0.034 | lapatinib 0.047 | pictilisib 0.076

PLIN2 (UniProt Q99541)
Chain of UniProt Q99541 (Q99541 whole entry, looked up): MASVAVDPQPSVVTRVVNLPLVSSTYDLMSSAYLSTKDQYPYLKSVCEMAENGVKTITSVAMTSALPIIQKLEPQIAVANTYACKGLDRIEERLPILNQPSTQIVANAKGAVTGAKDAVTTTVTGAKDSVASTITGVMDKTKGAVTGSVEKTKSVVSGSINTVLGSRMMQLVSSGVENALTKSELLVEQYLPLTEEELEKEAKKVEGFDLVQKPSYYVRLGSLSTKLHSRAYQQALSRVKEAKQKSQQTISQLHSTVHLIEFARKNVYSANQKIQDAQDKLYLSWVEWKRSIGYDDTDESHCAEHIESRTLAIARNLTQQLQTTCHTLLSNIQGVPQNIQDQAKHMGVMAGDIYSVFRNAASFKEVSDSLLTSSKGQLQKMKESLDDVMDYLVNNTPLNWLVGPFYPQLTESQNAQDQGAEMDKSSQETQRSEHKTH
active: filanesib -0.44 | [2] -0.891
inactive: [1] -0.014 | zotarolimus -0.041 | idasanutlin -0.107 | alisertib 0.058 | gefitinib 0.003 | [3] 0.028 | lapatinib -0.093 | pictilisib 0.023

PRKAG1 isoform 3 (UniProt P54619)
inactive: [1] -0.02 | filanesib -0.036 | zotarolimus 0 | idasanutlin -0.004 | alisertib 0.022 | [2] 0.008 | gefitinib 0.002 | [3] 0.049 | lapatinib -0.055 | pictilisib -0.037

PRKCQ (UniProt Q04759)
inactive: [1] -0.044 | filanesib -0.027 | zotarolimus 0.052 | idasanutlin -0.003 | alisertib -0.018 | [2] -0.206 | gefitinib 0.021 | [3] -0.008 | lapatinib 0.041 | pictilisib -0.053

PPP2R5C isoform 4 (UniProt Q13362)
Chain of UniProt Q13362 (Q13362 whole entry, looked up): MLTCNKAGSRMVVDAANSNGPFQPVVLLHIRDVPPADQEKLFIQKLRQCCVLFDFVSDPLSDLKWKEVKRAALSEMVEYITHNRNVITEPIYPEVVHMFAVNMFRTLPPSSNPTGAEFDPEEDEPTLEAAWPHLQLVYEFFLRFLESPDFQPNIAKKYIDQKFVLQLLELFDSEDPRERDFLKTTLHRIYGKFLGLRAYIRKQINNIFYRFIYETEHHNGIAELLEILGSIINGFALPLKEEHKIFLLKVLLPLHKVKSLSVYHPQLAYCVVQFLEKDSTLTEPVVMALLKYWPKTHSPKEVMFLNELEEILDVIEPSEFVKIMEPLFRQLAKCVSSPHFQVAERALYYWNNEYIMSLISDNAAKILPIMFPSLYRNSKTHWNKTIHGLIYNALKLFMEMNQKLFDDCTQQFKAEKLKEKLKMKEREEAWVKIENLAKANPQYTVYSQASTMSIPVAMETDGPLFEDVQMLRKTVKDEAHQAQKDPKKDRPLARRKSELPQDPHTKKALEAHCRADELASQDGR
inactive: [1] 0.125 | filanesib -0.018 | zotarolimus -0.019 | idasanutlin 0.017 | alisertib 0.031 | [2] 0.155 | gefitinib -0.004 | [3] 0.002 | lapatinib 0.053 | pictilisib 0.021

PSMB4 (UniProt P28070)
inactive: [1] -0.033 | filanesib 0.034 | zotarolimus -0.011 | idasanutlin -0.012 | alisertib -0.031 | [2] -0.074 | gefitinib -0.038 | [3] 0.005 | lapatinib 0.03 | pictilisib -0.026

PLSCR1 (UniProt O15162)
inactive: [1] -0.017 | filanesib 0.01 | zotarolimus -0.012 | idasanutlin 0.033 | alisertib -0.006 | [2] -0.046 | gefitinib 0.016 | [3] 0.145 | lapatinib 0.051 | pictilisib 0.037

POP1 (UniProt Q99575)
inactive: [1] 0.025 | filanesib -0.023 | zotarolimus 0.033 | idasanutlin -0.009 | alisertib -0.054 | [2] -0.109 | gefitinib 0.012 | [3] 0.021 | lapatinib 0.084 | pictilisib -0.01

POLD1 (UniProt P28340)
Chain of UniProt P28340 (P28340 whole entry, looked up): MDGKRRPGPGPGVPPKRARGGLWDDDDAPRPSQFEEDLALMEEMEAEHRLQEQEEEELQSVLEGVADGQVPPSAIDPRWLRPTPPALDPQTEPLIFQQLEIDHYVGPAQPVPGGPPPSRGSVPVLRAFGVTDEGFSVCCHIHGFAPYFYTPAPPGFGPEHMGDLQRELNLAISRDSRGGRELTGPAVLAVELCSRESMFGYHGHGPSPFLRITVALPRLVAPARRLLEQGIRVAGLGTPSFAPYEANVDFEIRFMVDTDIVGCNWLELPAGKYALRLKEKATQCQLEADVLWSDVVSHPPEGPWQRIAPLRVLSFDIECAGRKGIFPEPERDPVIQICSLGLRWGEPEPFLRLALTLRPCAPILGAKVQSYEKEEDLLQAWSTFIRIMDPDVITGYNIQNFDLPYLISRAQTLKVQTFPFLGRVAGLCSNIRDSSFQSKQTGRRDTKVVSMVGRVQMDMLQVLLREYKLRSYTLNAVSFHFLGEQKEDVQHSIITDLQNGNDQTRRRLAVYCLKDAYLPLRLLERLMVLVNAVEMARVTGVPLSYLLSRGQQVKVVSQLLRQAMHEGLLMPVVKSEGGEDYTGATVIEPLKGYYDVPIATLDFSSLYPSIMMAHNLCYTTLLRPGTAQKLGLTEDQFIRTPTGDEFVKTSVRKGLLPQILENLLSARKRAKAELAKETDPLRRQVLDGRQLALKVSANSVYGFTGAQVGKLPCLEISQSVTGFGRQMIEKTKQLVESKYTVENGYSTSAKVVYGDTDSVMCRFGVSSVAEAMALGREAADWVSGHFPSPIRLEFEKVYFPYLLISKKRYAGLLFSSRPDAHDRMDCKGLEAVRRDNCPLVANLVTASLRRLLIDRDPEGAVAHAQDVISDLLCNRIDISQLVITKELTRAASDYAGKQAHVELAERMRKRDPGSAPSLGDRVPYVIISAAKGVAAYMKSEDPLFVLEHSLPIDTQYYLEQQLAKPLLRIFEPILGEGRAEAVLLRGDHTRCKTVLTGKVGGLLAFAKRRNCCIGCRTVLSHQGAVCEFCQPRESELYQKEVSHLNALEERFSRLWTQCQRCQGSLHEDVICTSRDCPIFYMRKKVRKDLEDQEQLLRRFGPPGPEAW
inactive: [1] 0.025 | filanesib -0.038 | zotarolimus 0.007 | idasanutlin 0.024 | alisertib -0.042 | [2] -0.006 | gefitinib 0.007 | [3] 0.047 | lapatinib 0.01 | pictilisib 0

PTPA (UniProt Q15257)
Chain of UniProt Q15257 (Q15257 whole entry, looked up): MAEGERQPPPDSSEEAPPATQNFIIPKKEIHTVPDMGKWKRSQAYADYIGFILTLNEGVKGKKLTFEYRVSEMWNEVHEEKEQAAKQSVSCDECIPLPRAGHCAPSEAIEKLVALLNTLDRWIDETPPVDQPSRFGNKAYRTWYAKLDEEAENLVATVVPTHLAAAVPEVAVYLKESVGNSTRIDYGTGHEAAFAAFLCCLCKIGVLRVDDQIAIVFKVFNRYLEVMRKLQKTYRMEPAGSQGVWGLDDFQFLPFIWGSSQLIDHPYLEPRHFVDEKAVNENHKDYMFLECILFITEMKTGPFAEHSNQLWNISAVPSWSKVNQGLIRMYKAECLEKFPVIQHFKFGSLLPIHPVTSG
inactive: [1] -0.015 | filanesib -0.022 | zotarolimus 0.02 | idasanutlin -0.064 | alisertib -0.041 | [2] 0.034 | gefitinib 0.018 | [3] 0.036 | lapatinib 0.012 | pictilisib 0.02

— the supplement of paper PMC10849652
